# Only a sample is shown.
# aSyn 5UTR act – Activators via SNCA 5'UTR binding, MLPCN | activity score, % (tested at 7.5 µM), hits read low | 300,000 compounds, 7.1% hits | alpha-synuclein 5'UTR reporter, activators screen; in the data active = activity score below about -60%
# Numbers without * were called inactive.
SMILES,aSyn 5UTR act
Cc1cccc(N2C(=O)NC(=O)/C(=C\C=C\c3ccco3)C2=O)c1,-130.6*
CN(C)c1ccc2c(c1)N=C(c1ccco1)OP2(=S)N1CCOCC1 (stereo not given),-129.7*
NC(N)=N/N=C/c1ccc(N(c2ccccc2)c2ccccc2)cc1,137.8
Cc1ccc2nc3c(cc2c1)CC1(C(=O)N(C)C(=O)N(C)C1=O)C1COCCN31 (stereo not given),-63.1*
Cc1ccc2nc3c(cc2c1)CC1(C(=O)N(C)C(=O)N(C)C1=O)C1CCCCN31 (stereo not given),-106.2*
C=C1[C@@H](C)[C@H]2[C@H](Cc3ccccc3)NC(=O)[C@]23OC(=O)/C=C/[C@H](O)CCC[C@@H](C)C/C=C/[C@H]3[C@@H]1O,108.9
C=C1C(=O)O[C@@H]2C[C@@H](C)[C@@H]3C=CC(=O)[C@@]3(C)[C@@H](OC(=O)CC(=O)O[C@H]3[C@@H]4C(=C)C(=O)O[C@@H]4C[C@@H](C)[C@@H]4C=CC(=O)[C@]43C)[C@H]12,116.1
O=C1NC(=O)N(c2ccccc2)C(=O)/C1=C/C=C/c1ccco1,-135.8*
CNC(=O)Oc1cccc(-c2cn3cc(Cl)ccc3n2)c1,60.8
CN(C)c1ccc(/C=C/C=C2/C(=O)NC(=O)N(c3ccccc3)C2=O)cc1,-96.5*
Cc1ccc(N2C(=O)NC(=O)/C(=C\C=C\c3ccco3)C2=O)cc1,-92.5*
CC1CCC(C(C)C)C(OC(=O)Cn2c(COc3ccccc3)[n+](C)c3ccccc32)C1 (stereo not given),66.5
COc1ccc(P2(=O)Nc3ccccc3N2)cc1,-139.5*
